TGFb inhibitor: TGF-b pathway inhibition; HepG2 CAGA-GFP TGF-b/SMAD3 reporter, GFP fluorescence, 18 h; TGF-beta stimulated, 500 pg/mL final; Potency, µM (top dose mostly 46.1 µM), usual class: inhibitors; actives 1.2% (n = 410,000); note: nearly all actives have a fitted effect of over 65% in size
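Smad-responsive CAGA-GFP expression was quantified in HEPG2 cells exposed to compounds and 500 pg/mL final TGF-beta for 18 h at 37 degrees C; unstimulated wells defined full inhibition.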
KB-V1 MDR tox: KB-V1 MDR subline cytotoxicity | Potency, µM (top dose mostly 46.1 µM), actives largely listed as cytotoxic | actives 3.4% (n = 400,000) | KB-V1 MDR cells viability, CellTiter-Glo, 72 h; note: nearly all actives have a fitted effect of over 60% in size
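Following 72 h at 37 degrees C with compound, KB-V1 cell viability was read by CellTiter-Glo luminescence, medium being phenol-red-free DMEM plus 10% FBS; concentration-response parameters came from normalized, curve-fitted qHTS data.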
KB-3-1 cytotox: kills parental KB-3-1 adenocarcinoma cells; KB-3-1 viability, CellTiter-Glo ATP luminescence, 72 h; Potency, µM (doses to about 46.1 µM), most hits filed as cytotoxic; actives 1.4% (n = 400,000); note: nearly all actives have a fitted effect of over 60% in size
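Cytotoxicity measured as CellTiter-Glo luminescence after 72 h at 37 C. Compound titrations were pinned onto drug-naive KB-3-1 parental adenocarcinoma cells grown in DMEM with 10% FBS, and normalized data fitted to concentration-response curves.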
HepG2 tox: HepG2 cytotoxicity, counter-screen for TGF-b inhibitors. HepG2 CAGA-GFP viability, ATP luminescence, 18 h. Potency, µM (series often up to 46.1 µM), most hits filed as cytotoxic. actives 0.76% (n = 410,000)
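HepG2 CAGA-GFP cells (1000/well, DMEM with 1% FBS) received compound, then TGF-beta at 500 pg/mL final, and were incubated 18 hours at 37 degrees C. Viability was read by CellTiter-Glo luminescence. Media-only wells were set as complete cell-killing and DMSO as no toxicity.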
ATXN2 expr inh: ATXN2 expression inhibition | AID 1745845 | actives 0.72% (n = 360,000) | HEK-293 ATXN2-luciferase reporter, luminescence, 24 h | Potency, µM (doses to about 57 µM), actives largely listed as inhibitors; note: nearly all actives have a fitted effect of over 55% in size
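qHTS (up to 57 uM final) was run with 24 h compound exposure of reporter cells at 37 °C. Each well was multiplexed: SteadyGlo luminescence measured ATXN2-luciferase expression after a fluorogenic Gly-Phe-AFC viability readout (25 uM final).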
ATXN viability: reduces viability in counter-screen for ATXN expression inhibitors. S2 cells (HEK-293 line with an ATXN2-luciferase reporter) viability, CellTiter-Fluor protease fluorescence, 24 h. Potency, µM (doses to about 56.7 µM), actives largely listed as cytotoxic. actives 0.49% (n = 400,000). AID 651635; note: nearly all actives have a fitted effect of over 40% in size
Of the large screens only hits and unclear results are named; the others gave an inactive call. Rows were chosen to be rich in hits. Some 5.9% of all compounds tested hit in one or more screens of this group. Calls come from the whole dose curve; as a rule, active = well fitted curve in the direction sought with a large enough effect; inconclusive = small, poorly fitted or top-dose-only effect, or another doubt; inactive = no such curve, though single readings can be large; an effect the other way counts as inactive or inconclusive.

O=C(Nc1ccccc1)c1nc[nH]c1C(=O)NCCCNC(=O)c1[nH]cnc1C(=O)Nc1ccccc1	none
Cc1ccc(C)c(C(=O)COC(=O)c2cc([N+](=O)[O-])ccc2N2CCOCC2)c1	none
CCCN(CCC)S(=O)(=O)c1ccc(NC(=O)c2cc(C(=O)OC)cc([N+](=O)[O-])c2)cc1	KB-V1 MDR tox 10µM
COc1cc(C2Nc3ccccc3C(=O)N2Cc2ccccc2)ccc1OCc1ccccc1 (centres undefined)	TGFb inhibitor inconclusive (no result: ATXN2 expr inh, ATXN viability)
Cc1ccc(-c2noc(CSc3nnc(Cc4ccccc4)n3-c3ccc(Cl)cc3)n2)cc1	TGFb inhibitor inconclusive, KB-V1 MDR tox 18µM, KB-3-1 cytotox inconclusive
Cc1ccc(C)c(CN2C(=O)c3ccccc3S(=O)c3ccc(C(=O)NCc4ccco4)cc32)c1 (centres undefined)	KB-V1 MDR tox inconclusive
CCOC(=O)C(Cc1ccc(O)cc1)Nc1nc2ccccc2o1 (centres undefined)	KB-V1 MDR tox 20.6µM
COc1ccc(-c2nc3ccccc3n2Cc2ccc(Cl)cc2)cc1	TGFb inhibitor 16µM, ATXN viability inconclusive
CC1CCCCC1NC(=O)COC(=O)c1ccc([N+](=O)[O-])o1 (centres undefined)	none
COc1ccc(CNS(=O)(=O)CCNC(=O)c2ccccc2)cc1	none
CN(C)c1cccc(-c2nnc(N3CCC(C(N)=O)CC3)s2)c1	none (no result: TGFb inhibitor, HepG2 tox, ATXN2 expr inh, ATXN viability)
O=C(Nc1nnc(-c2ccc3c(c2)CCCC3)o1)c1ccc(Cl)cc1Cl	TGFb inhibitor inconclusive, KB-3-1 cytotox inconclusive, ATXN2 expr inh inconclusive, ATXN viability 40µM
Oc1ccc(-c2n[nH]c(=S)n2-c2ccc3c(c2)OCCO3)c(O)c1	TGFb inhibitor 14µM, ATXN2 expr inh inconclusive
CCN(Cc1ccncc1)Cc1ccc2c(c1)CN(C(=O)c1ccc(C#CC(C)(C)O)o1)CCO2	none (no result: TGFb inhibitor, KB-V1 MDR tox, KB-3-1 cytotox, HepG2 tox, ATXN2 expr inh)
Cc1onc(-c2ccccc2)c1C(=O)Nc1nc2c(s1)CCCC2	KB-V1 MDR tox inconclusive, KB-3-1 cytotox inconclusive
CCCCC(C)Sc1nc2c([nH]1)c(=S)n(C)c(=O)n2C (centres undefined)	TGFb inhibitor inconclusive, KB-V1 MDR tox 4.11µM, KB-3-1 cytotox inconclusive, ATXN viability inconclusive
Cc1ccc(NC(=O)CSc2nc3c(c(=O)[nH]2)CCC3)cc1Cl	none
Cc1ccc(-n2nnnc2SCC(=O)NCC2(N3CCCCC3)CCCCC2)c(C)c1	KB-3-1 cytotox inconclusive
Cc1ccc2c(c1C)NC(=O)C21N2CCCC2C(C(=O)c2ccc3ccccc3c2)C12C(=O)Nc1ccccc12 (centres undefined)	TGFb inhibitor 16µM, KB-V1 MDR tox inconclusive, KB-3-1 cytotox inconclusive (no result: ATXN2 expr inh)
CC1=CC(C)(C)N(S(=O)(=O)c2ccc(C)cc2)c2cc(C)ccc21	TGFb inhibitor inconclusive, KB-V1 MDR tox 6.5µM, KB-3-1 cytotox 3.7µM
COc1ccccc1C(=O)NCC(=O)N1CCN(C/C=C/c2ccccc2)CC1	KB-V1 MDR tox 8.2µM
CC(=O)c1ccc2c(c1)Cc1cc(C(C)=O)ccc1-2	KB-V1 MDR tox inconclusive
Cc1ccc(/C=C2/Sc3ccccc3N(CC(=O)NCCCOC(C)C)C2=O)cc1	KB-V1 MDR tox 23µM
Cc1ccc(S(=O)(=O)Nc2ccc(S(=O)(=O)NC(C)(C)C)cc2)cc1	KB-V1 MDR tox 18µM, KB-3-1 cytotox inconclusive
Cc1c(C(=O)NC(=S)Nc2ccccc2N2CCCC2)cccc1[N+](=O)[O-]	KB-V1 MDR tox 13µM
Cc1cccc(N(Cc2ccccc2)C(=O)CCl)c1	TGFb inhibitor inconclusive, KB-V1 MDR tox inconclusive, ATXN2 expr inh 0.752µM, ATXN viability 0.532µM
Cc1nnc(SCC(=O)N2CCc3ccccc3C2)n1-c1ccccc1	none
O=C(c1ccc(CS(=O)(=O)c2cccc(C(F)(F)F)c2)o1)N1CCN(c2ccccn2)CC1	KB-V1 MDR tox 18µM
COc1cc(OC)cc(C(=O)/C=C2\Sc3ccccc3N2C)c1	none
CC1CC(C)CN(CCCNC(=O)c2cc3c(s2)-c2ccccc2OC3)C1 (centres undefined)	TGFb inhibitor inconclusive, KB-3-1 cytotox inconclusive, ATXN2 expr inh 25µM, ATXN viability inconclusive
CCN(CC)CCNC(=O)c1cc(-c2ccc(Br)s2)nc2ccccc12	TGFb inhibitor inconclusive, KB-V1 MDR tox inconclusive (no result: ATXN2 expr inh, ATXN viability)
CC(=O)NC(c1ccccc1)c1cc(Cl)c2cccnc2c1O (centres undefined)	TGFb inhibitor inconclusive, KB-V1 MDR tox inconclusive, KB-3-1 cytotox inconclusive, ATXN2 expr inh 7.94µM
O=C(NCCn1cc(SCc2ccc(Cl)cc2)c2ccccc21)c1cccs1	TGFb inhibitor inconclusive, ATXN viability inconclusive
O=C(NC1CCCCC1)c1cc([N+](=O)[O-])ccc1N1CCCCC1	KB-V1 MDR tox 9.2µM
COc1cccc(C(=O)Nc2c(C(=O)NC(C)(C)C)oc3ccccc23)c1	none
COc1ccc(C2Nc3ccccc3C(=O)N2O)cc1OC (centres undefined)	KB-V1 MDR tox 14.6µM
CCn1cc(C(=O)N2CCN(c3ccccn3)CC2)c2cc(OC)c(OC)cc2c1=O	KB-V1 MDR tox 16µM
CCn1cc(S(=O)(=O)c2ccccc2)c(=O)c2cc(F)c(N3CCCCCC3)cc21	none (no result: ATXN2 expr inh, ATXN viability)
CCNc1nc(C#N)nc(N2CCCCC2)n1	none (no result: ATXN2 expr inh, ATXN viability)
COc1ccccc1-c1ccc(Nc2cccc(C(C)=O)c2)nn1	KB-V1 MDR tox 13µM
CN(CC(=O)Nc1ccc(Cl)c(C(F)(F)F)c1)C(=O)CC1Sc2ccccc2NC1=O (centres undefined)	TGFb inhibitor inconclusive, ATXN2 expr inh inconclusive, ATXN viability inconclusive (no result: KB-V1 MDR tox, KB-3-1 cytotox)
CCOCCCNC(=O)CN1C(=O)/C(=C/c2ccccc2)Sc2ccccc21	TGFb inhibitor inconclusive, KB-V1 MDR tox 15µM
COc1ccc(-c2cn3cccnc3n2)cc1NC(=O)Nc1cc(C)ccc1C	ATXN2 expr inh inconclusive, ATXN viability inconclusive
CCOC(=O)c1ccc(NC(=O)C2(c3ccccc3)CCCC2)cc1	KB-V1 MDR tox 14.6µM
CCCC(=O)NC1=C(Cl)C(=O)c2ccccc2C1=O	KB-V1 MDR tox inconclusive, KB-3-1 cytotox inconclusive (no result: ATXN viability)
COc1ccc(NC(=O)CSc2nnc(-c3ccccn3)n2-c2ccccc2)cc1OC	KB-V1 MDR tox 14.6µM
